Here are results for 12 sequences from the supplement of paper PMC6555819.

Test in all cases: PBM binding z-score (relative to random genomic background probes); higher = stronger binding; sequences stand for … in GC…GCGATTGACAGCGTAGAATGAAGG
The test system of assay [1] is FXR:RXRa (NR concentration 270 nM, RXRa partner concentration 90 nM). The essentials: (§1)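 On custom Agilent 4×180K arrays, double-stranded probes with 34-nt variable regions carried direct-repeat seeds, single-nucleotide variants, half-site ablations or random human genomic background. Ligand-free nuclear receptor dimers were applied for 1 h, and binding was read with antibodies against each partner (one per run). Binding z-scores come from regression-normalized fluorescence, with the random background probes as reference.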

The subject of assay [2] is LXRa:RXRa (NR concentration 270 nM, RXRa partner concentration 90 nM). The essentials: as §1
Assay [3] concerns LXRa homodimer (NR concentration 270 nM). The gist of the method:
as §1

The test system of assay [4] is LXRb:RXRa (NR concentration 270 nM, RXRa partner concentration 90 nM). The essentials:
as §1

Assay [5] concerns LXRb homodimer (NR concentration 270 nM). The gist of the method: as §1
Assay [6] deals with PPARa:RXRa (NR concentration 270 nM, RXRa partner concentration 90 nM). The essentials: as §1
Assay [7] has as its system PPARg:RXRa (NR concentration 180 nM, RXRa partner concentration 90 nM). The gist of the method:
as §1

In assay [8] the test system is PPARg:RXRa 270nM:90nM, anti-RXR (NR concentration 270 nM, RXRa partner concentration 90 nM). The essentials:
as §1

Assay [9] has as its system PPARg:RXRa 30nM:10nM, anti-RXR (NR concentration 30 nM, RXRa partner concentration 10 nM). The gist of the method: as §1
Assay [10] relates to PPARg:RXRa 90nM:30nM, anti-RXR (NR concentration 90 nM, RXRa partner concentration 30 nM). The gist of the method:
as §1

As for TTACCAAGGTGAGCTGAGGTCGTTGACCCAACTC, the PBM binding z-score is 2.54 in assay [1]; 2.48 in assay [2]; -0.484 in [3]; 1.43 in assay [4]; -0.784 in assay [5]; 2.06 in assay [6]. Moreover, the PBM binding z-score in assay [7] was 0.441; in assay [8], 0.96; in assay [9] it was -0.036; in assay [10] it was 0.348.
In the case of TCGAGTAGGATAGGGGCATTCAGAATGGCGTCGA, the PBM binding z-score in assay [1] was 0.0392; in assay [2], -0.388; in assay [3], -0.671; in [4], 0.283; in assay [5], -0.491; in assay [6], 0.262. For the same sequence, the PBM binding z-score in assay [7] came to 0.0969; in assay [8] it was 0.573; in [9], 0.884; in [10], 0.812.
For ACAGACAGGTGAGTGAAGGAAACTCAGCTGGACG, the PBM binding z-score was -0.54 in assay [1]; -0.517 in assay [2]; -0.15 in assay [3]; -0.792 in assay [4]; -0.646 in [5]; -1.08 in assay [6]. Also, the PBM binding z-score was 0.519 in assay [7], -0.724 in assay [8], -0.177 in assay [9] and -0.368 in [10].
Consider ACAGACAGGTGAGTGAAGTTAACTCAGCTGGACG, for which the PBM binding z-score in [1] is -0.59; in assay [2], -0.611; in assay [3] it was -0.779; in [4], -0.663; in [5] it was -0.63; in [6], -0.341. Further, the PBM binding z-score in assay [7] was 0.529; in assay [8], -0.616; in assay [9] it was -0.371; in assay [10], -0.832.
Take TTACCGAGGTGAAGGTCGTTGATCCCTCTGTAGA: the PBM binding z-score in assay [1] is 2.23; in assay [2], 2.18; in assay [3], -0.314; in [4], 1.71; in assay [5], -0.388; in assay [6], 2.95. Moreover, the PBM binding z-score in assay [7] turned out to be 3.07; in assay [8], 3.81; in [9], 1.61; in assay [10], 3.
Consider CCGACTGGGGTAGAAAGGTTACCATACCATCCGG, for which the PBM binding z-score was 0.17 in assay [1]; 0.786 in assay [2]; -0.133 in assay [3]; 1.06 in [4]; -1.02 in assay [5]; 2.58 in [6]. The PBM binding z-score stood at 2.04 in [7], 3.63 in assay [8], 1.08 in assay [9] and 3.32 in assay [10].
Consider TTACCAAGGTGAGCTGAGGTCCTTGATCCAACTC, for which the PBM binding z-score in [1] is 0.6; in assay [2], -0.364; in [3], -0.744; in assay [4], -0.383; in assay [5] it was -1.22; in assay [6], 0.604. Further, the PBM binding z-score is -0.286 in [7], 0.115 in assay [8], -0.357 in assay [9] and -0.0305 in assay [10].
As to ACTACCAGGCCAAGTTTGGGTCACTCAAACAAAG, the PBM binding z-score in [1] was found to be 0.642; in [2] it was 0.276; in assay [3], 0.197; in assay [4] it was 1.05; in [5], 0.0374; in assay [6], 1.58. The PBM binding z-score in [7] is 0.43; in [8] it was 0.598; in [9], -0.29; in assay [10], 0.255.
Turning to TCTTGTAGATCAATAGAGGTTAAAAAAGTGCGCT, the PBM binding z-score was 0.88 in assay [1]; 4.42 in assay [2]; 1.13 in assay [3]; 2.5 in [4]; 0.00759 in [5]; 2.06 in assay [6]. Moreover, the PBM binding z-score in [7] was 0.202; in assay [8] it was 1.65; in assay [9], 2.75; in assay [10], 2.06.
Turning to AGTCATAGTTCATCTAGGTAACGTAAGATATGCT, the PBM binding z-score was 2.22 in [1]; 2.66 in [2]; 1.11 in [3]; 1.59 in [4]; 0.357 in assay [5]; 2.84 in assay [6]. In addition, the PBM binding z-score in [7] came out at 2.87; in assay [8] it was 3.22; in [9] it was 1.32; in assay [10] it was 2.47.
For ACTATTTGTTGAGACGAGGGCAACCGATAGGTTG, the PBM binding z-score is 0.374 in assay [1]; 0.535 in assay [2]; 0.28 in assay [3]; 0.453 in [4]; 0.762 in [5]; 0.255 in assay [6]. In addition, the PBM binding z-score in assay [7] was determined as 0.623; in assay [8], 0.216; in [9], 0.23; in [10], 0.0132.
On to CTCTAAAGGTCGTGCTCAGGTGAGTATACCAAAC, for which the PBM binding z-score came out at 5.37 in assay [1]; 4.54 in assay [2]; 0.529 in assay [3]; 3.65 in assay [4]; 0.548 in assay [5]; 5.2 in assay [6]. The PBM binding z-score came to 3.27 in assay [7], 4.11 in assay [8], 0.925 in assay [9] and 2.64 in assay [10].
